Measurements reported in PubChem BioAssay AID485358 (National Center for Advancing Translational Sciences (NCATS), 2010).
The whole screen tested about 340,000 compounds, of which about 1,800 (0.53%) were called active. What follows is part of a selection rich in actives, with near analogues and random picks from the rest. Values without a mark were called inactive.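 Rule for the calls: active = activation over 3 SD above normal in the single-dose calcium agonist read (cut at about 30% in these data); inactive = the rest.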

These molecules were tested against D(2) dopamine receptor (Homo sapiens) (UniProt P14416) (assay: HTS Assay for Allosteric Agonists of the Human D2 Dopamine Receptor: Primary Screen for Agonists). Details: HEK293 T-REx D2 cells, calcium flux agonist mode; at 2 µM; stronger effect = higher value.
How it was run: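 Agonism scored from kinetic calcium signal (1 read/sec, 180 s) following compound pin transfer, after a 10 s baseline. Cells: HEK293 Trex line expressing inducible D2 receptor coupled to calcium, dye-loaded after overnight culture at 30 C.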
Note: 0% is about no effect.

D(2) dopamine receptor (Homo sapiens), sequence (P14416 whole entry, looked up): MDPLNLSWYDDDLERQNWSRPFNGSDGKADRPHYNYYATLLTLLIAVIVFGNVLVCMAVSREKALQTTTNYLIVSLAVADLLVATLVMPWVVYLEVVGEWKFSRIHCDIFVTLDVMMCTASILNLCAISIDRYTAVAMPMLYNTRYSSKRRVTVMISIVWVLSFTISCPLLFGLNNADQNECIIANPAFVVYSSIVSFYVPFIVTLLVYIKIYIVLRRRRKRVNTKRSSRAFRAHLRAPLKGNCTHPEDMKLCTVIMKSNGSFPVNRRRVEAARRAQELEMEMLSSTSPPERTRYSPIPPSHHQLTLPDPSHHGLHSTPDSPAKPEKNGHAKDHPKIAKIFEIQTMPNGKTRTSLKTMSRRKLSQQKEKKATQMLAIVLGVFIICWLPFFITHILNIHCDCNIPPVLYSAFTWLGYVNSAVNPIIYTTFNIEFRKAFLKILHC

Point of comparison: `O=C(C1CCN(Cc2ccc(Cl)cc2)CC1)N1CCN(Cc2ccc3c(c2)OCO3)CC1`, activation 0.973%. Against it:
- Cc1ccc(Cl)cc1NC(=O)/C(C#N)=C\c1cn(Cc2ccc(F)cc2)c2ccccc12 — lower, 0.348%
- Cc1nc2c(c(=O)n1Cc1ccco1)c1nc3ccccc3nc1n2Cc1ccccc1 — lower, -0.619%
- C=CCSc1nc2c(c(=O)[nH]c(=O)n2C)n1Cc1ccccc1 — lower, -0.578%
- Cc1cccc(CC(=O)N2CC(=O)Nc3ccc(F)cc3C2c2ccccc2)c1 (configuration not stated) — lower, -0.521%
- CCCN(CCC)C(=O)C1CCCN(c2ncnc3c2nc2n3CCCCC2)C1 (configuration not stated) — lower, 0.0903%
- Cn1c(=O)c2sccc2n2c(CCC(=O)NCc3ccccc3Cl)nnc12 — lower, -0.258%
- CC(C(=O)O)N1C(=O)c2cccc3cccc1c23 (configuration not stated) — lower, 0.197%
- O=C1c2cccc3c([N+](=O)[O-])ccc(c23)C(=O)N1CC1CCCO1 (configuration not stated) — higher, 3%
- COCCNC(=O)c1ccc2c(c1)N=C(C)c1cc(C)ccc1S2 — lower, 0.312%
- Cc1ccc(-n2c(SCC(=O)Nc3cccc(F)c3)nc3c(oc4ccccc43)c2=O)cc1C — higher, 2.59%
- Cc1ccc(N2CCN(C(=O)CCc3c(C)nc4c(c3C)c(=O)n(C)c(=O)n4C)CC2)c(C)c1 — lower, -0.245%
- CCc1nnc(SCc2c(F)cccc2Cl)c2cc3sccc3n12 — lower, 0.47%
- COc1ccc(-c2cn3nc(N4CCCC(C(=O)NCCCOC(C)C)C4)sc3n2)cc1 (configuration not stated) — lower, -0.281%
- CN1c2ccc(Cl)cc2-c2nc(SCC(=O)Nc3cc(F)ccc3F)ncc2S1(=O)=O — lower, 0.0638%
- O=C(COc1ccc(Cl)cc1)Nc1ccc(-c2nc3cc(Cl)ccc3o2)c(O)c1 — higher, 1.1%
- O=C(NC1CC(=O)N(c2ccc(F)cc2)C1)C1CCCCC1 (configuration not stated) — higher, 1.31%
- CCOc1ccc(C(=O)N2CCN(CCc3ccccn3)CC2)cc1 — lower, 0.162%
- Cc1cc(NC(=O)CSc2ncc(C(=O)Nc3ccc(Cl)cc3)c(=O)n2C)no1 — lower, 0.675%
- O=C(Nc1ccccc1C(=O)N1CCCCC1)c1ccco1 — lower, -0.0145%
- Cc1c(Cl)cccc1NC(=O)CCC(=O)N/N=C/c1ccco1 — lower, 0.478%
- O=C(C(Cl)Cl)N1CCN(c2ccccn2)CC1 — higher, 4.39%
- CNC(=S)N1CCN(c2ccccn2)CC1 — higher, 2.09%
- Cc1cccc(-c2nnc(SCC(=O)N3CCCc4ccccc43)o2)c1 — lower, -1.45%
- CC(C)c1ccc(C2CC(=O)N3CN(C4CCCCC4)CSC3=C2C#N)cc1 (configuration not stated) — lower, 0.111%
- COc1ccccc1-c1cc2nc(C)c(CCC(=O)O)c(C)n2n1 — lower, 0.732%
- COc1ccc(N2CCN(S(=O)(=O)c3ccc(-c4coc(C)n4)cc3)CC2)cc1 — lower, -0.462%
- COc1cc(OC)c(NC(=O)c2cc(S(=O)(=O)N3CCCC3)cn2C)cc1Cl — higher, 2.37%
- CCC1=Nc2cc(C(=O)NCC(C)c3ccccc3)ccc2Sc2ccc(C)cc21 (configuration not stated) — lower, -0.272%
- O=C(CSc1nc2c(c(=O)[nH]1)CN(Cc1ccc3c(c1)OCO3)CC2)Nc1cc(F)ccc1F — lower, 0.843%
- CCCCCc1c(C)nc(N2CCN(Cc3ccc4c(c3)OCO4)CC2)[nH]c1=O — lower, 0.0879%
- CCn1c2ccccc2c2nnc(SCC(=O)O)nc21 — lower, -0.808%
- CCCCc1nn2c(=O)cc(COC(=O)c3ccc(NC(=O)c4ccccc4C)cc3)nc2s1 — higher, 8.52%
- O=C(CCCNS(=O)(=O)c1cccc2nsnc12)NCCN1CCN(c2ccccc2F)CC1 — higher, 24.7%
- CCOC(=O)N1CCN(c2c(NCCN3CCN(c4ccccc4F)CC3)c(=O)c2=O)CC1 — higher, 10.4%
- COc1ccccc1CN1CCC(CNC(=O)c2cnn(-c3ccccc3Cl)c2C2CCN(C(=O)OC(C)(C)C)CC2)CC1 — higher, 3.36%
- Cc1ccccc1NC(=O)Cn1c(=O)n(Cc2ccco2)c(=O)c2ccc(C(=O)NC3CCCC3)cc21 — lower, 0.581%
- Cc1cccc(-n2c(=O)c3c(c4cc(C)ccc4n3C)n(CC(=O)Nc3ccccc3Cl)c2=O)c1 — lower, 0.838%
- Cc1nc(CN2CCN(C(=O)CCc3nnc(Cc4c[nH]c5ccccc45)o3)CC2)cs1 — lower, 0.942%
- O=S(=O)(c1cccs1)N1CCN(CCOc2ccccc2)CC1 — higher, 21.2%
- Cc1ccc(Nc2ccc3cc(S(=O)(=O)N4CCCCC4)ccc3n2)cc1F — lower, 0.936%
- Cc1cccc(NC(=O)CN(c2ccc(C(C)C)cc2)S(=O)(=O)c2c(C)nn(C)c2C)c1C — lower, 0.387%
- Cc1nc2nc(SCC(=O)NC3CCC(C)CC3)nn2c(C)c1Cc1ccccc1Cl (configuration not stated) — lower, -0.0264%
- COc1ccccc1-c1noc(-c2ccc(NCc3ccccc3)c([N+](=O)[O-])c2)n1 — lower, -0.924%
- Cc1ccccc1C(=O)Nc1cc(C)c(O)c(-c2nc3ccccc3o2)c1 — lower, -0.387%
- CCn1cc(C(=O)NCc2ccc3c(c2)OCO3)c2cc(OC)c(OC)cc2c1=O — lower, -0.995%
- CCn1cc(C(=O)N2CCN(C3CCCCC3)CC2)c2cc(OC)c(OC)cc2c1=O — lower, 0.186%
- COc1ccc(-c2cc(C(=O)N3CCN(Cc4ccc5c(c4)OCO5)CC3)on2)cc1OC — lower, -0.524%
- O=C(Nc1cccc2ccccc12)N1CCN(Cc2ccc3c(c2)OCO3)CC1 — higher, 5.88%
- Cc1cc(C)n2nc(C(=O)Oc3ccc4c(c3)OCO4)nc2n1 — lower, -0.808%
- COc1cc(OC)c(N(C)C(=O)c2cc3c(=O)oc4ccccc4c3s2)cc1Cl — lower, 0.129%
- Cc1ccc(C)c(N2CCN(c3ccc4cc(S(=O)(=O)N5CCC(C)CC5)ccc4n3)CC2)c1 — lower, 0.192%
- Cc1ccc(-c2cn3c(n2)sc2cc(C(=O)NCCCc4ccccc4)ccc23)cc1 — higher, 1.23%
- CCN(CC)S(=O)(=O)c1ccc2c(c1)N(CC(=O)NCc1ccccc1)C(=O)CS2 — lower, -0.489%
- Cc1cccc(S(=O)(=O)c2cn(Cc3ccccc3)c3cc(N4CCOCC4)c(F)cc3c2=O)c1 — lower, -0.108%
- COc1ccccc1-c1ccnc2[nH]n(-c3ccccc3)c(=O)c12 — lower, -0.0633%
- COc1ccc(C(=O)N[C@H](C(=O)NCc2ccccc2)C(C)C)cc1 — lower, -0.577%
- COc1cc(OC)cc(C(=O)N[C@H](C(=O)Nc2nc3ccccc3[nH]2)C(C)C)c1 — lower, 0.237%
- c1cnc(N2CCN(c3ccc4ccccc4n3)CC2)nc1 — lower, 0.566%
- Cc1ccc(CN2CCN(/N=C/c3cccnc3)CC2)c(C)c1 — lower, -0.239%
- CN(C)C(=O)c1nc2ccc(Cl)cn2c1CN1CCN(c2ncccn2)CC1 — higher, 5.69%
- Cc1ccc(CN2CCN(/N=C/c3ccco3)CC2)c(C)c1 — lower, 0.881%
- COc1cc(C(CC(=O)NCCC(C)C)N2Cc3ccccc3C2=O)cc(OC)c1OC (configuration not stated) — higher, 2.01%
- CCc1ccc2oc(-c3ccc(C)c(NC(=O)/C=C/c4ccco4)c3)nc2c1 — lower, 0.62%
- CCc1ccccc1NC(=O)Cn1c(=O)n(-c2cccc(C)c2)c(=O)c2c1c1cc(OC)ccc1n2C — lower, 0.643%
- O=C(CC(c1ccccc1)c1ccccc1)NCC(O)c1ccc([N+](=O)[O-])cc1 (configuration not stated) — lower, -0.594%
- CC(C)OP(=O)(OC(C)C)C(Nc1ccccc1)c1cccc([N+](=O)[O-])c1 (configuration not stated) — lower, -2.16%
- Oc1c(C(c2ccc(F)cc2)N2CCN(Cc3ccccc3)CC2)sc2nc(-c3ccco3)nn12 (configuration not stated) — lower, 0.375%
- COc1cc(NC(=O)c2noc3c2CSc2ccccc2-3)cc(OC)c1OC — lower, -0.598%
- COc1ccc(-c2nc3scc(CCNS(=O)(=O)c4cc(F)ccc4OC)n3n2)cc1OC — lower, -1.74%
- Cc1ccc(OCCn2c(CNc3ccccc3C)nc3ccccc32)cc1 — lower, 0.246%

For `Cc1cc2nc3c(=O)n(Cc4ccccc4)c(=O)[nH]c3nc2cc1N`, the activation was 64.2% (active).
In the case of `Cc1nn(C)cc1N1C(=O)c2cccc3c(N)ccc(c23)C1=O`, the activation is reported as 74% (active).
For `CN1C(=O)c2cccc3c(N)ccc(c23)C1=O`, the activation was 109% (active).
In the case of `CO/N=C/c1cn(-c2ccc(Cl)cc2)nn1`, the activation is reported as 33.3% (active).
For `CS/C(=C\C(=O)c1ccco1)Nc1ccccc1Cl`, the activation was 34.5% (active).
In the case of `CC(=C1C(=O)c2ccccc2C1=O)N1CCN(c2ccccn2)CC1`, the activation is reported as 62.2% (active).
With `Fc1ccc2[nH]c3c(N4CCN(Cc5ccc6c(c5)OCO6)CC4)ncnc3c2c1` the activation was 35.9% (active).
With `Cn1c(=O)c(=O)n(C)c2cc(S(=O)(=O)NCCN3CCN(c4ccccc4F)CC3)ccc21` the activation was 67.4% (active).
With `COC(c1ccccc1)c1nnc(CCC(=O)N2CCN(CCOc3ccccc3)CC2)o1` (configuration not stated) the activation was 47% (active).
In the case of `CCn1cc(C(=O)N2CCN(Cc3ccc4c(c3)OCO4)CC2)c2cc(OC)c(OC)cc2c1=O`, the activation is reported as 51.1% (active).
In the case of `O=C(c1cccs1)N1CCN(Cc2ccc3c(c2)OCO3)CC1`, the activation is reported as 84.2% (active).
With `Cc1cc(C)n2nc(C(=O)N3CCN(Cc4ccc5c(c4)OCO5)CC3)nc2n1` the activation was 40.9% (active).
In the case of `COc1cc(OC)cc(C(=O)N[C@H](C(=O)OCC(=O)NC(C)c2ccccc2)C(C)C)c1` (some centres not stated), the activation is reported as 32.6% (active).
In the case of `Oc1ccc(CN2CCN(c3ncccn3)CC2)cc1`, the activation is reported as 84.4% (active).
`Cc1ccc(CN2CCN(c3ncccn3)CC2)c(C)c1` was tested, and the activation was 71.3% (active).
With `CC(CCc1ccccc1)NCC(O)c1cccc([N+](=O)[O-])c1` (configuration not stated) the activation was 59.5% (active).
